Data from PubChem BioAssay (Tox21).
Records with an inconclusive call do not appear. Activity calls are given as the source filed them. Unless noted, calls follow the shape of the dose curve; as a rule, active = well fitted curve in the direction sought with a large enough effect in the repeat runs; inconclusive = weak or mixed curves; inactive = no such curve, though single readings can be large; an effect the other way counts as inactive or inconclusive.

What was measured:
[1] = qHTS assay to identify small molecule agonists of the estrogen receptor beta (ER-beta) signaling pathway - cell viability counter screen (AID 1259380); also: nearly all actives have a fitted effect of over 30% in size
Procedure, shortened: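 ER-beta-UAS-bla HEK293T cells in medium with 2% charcoal-stripped FBS, pre-incubated 6 hr, then treated 16 hr at 37C. Cytotoxicity read in the same wells by CellTiter-Glo luminescence after 30 min at room temperature.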

[2] = target: Androgen receptor (Homo sapiens) (UniProt P10275); experiment: qHTS assay to identify small molecule agonists of the androgen receptor (AR) signaling pathway in the presence of an antagonist (AID 1259381; calls by dose curve; also: nearly all actives have a fitted effect of over 15% in size)
Sequence of Androgen receptor (Homo sapiens) (P10275 whole entry, looked up): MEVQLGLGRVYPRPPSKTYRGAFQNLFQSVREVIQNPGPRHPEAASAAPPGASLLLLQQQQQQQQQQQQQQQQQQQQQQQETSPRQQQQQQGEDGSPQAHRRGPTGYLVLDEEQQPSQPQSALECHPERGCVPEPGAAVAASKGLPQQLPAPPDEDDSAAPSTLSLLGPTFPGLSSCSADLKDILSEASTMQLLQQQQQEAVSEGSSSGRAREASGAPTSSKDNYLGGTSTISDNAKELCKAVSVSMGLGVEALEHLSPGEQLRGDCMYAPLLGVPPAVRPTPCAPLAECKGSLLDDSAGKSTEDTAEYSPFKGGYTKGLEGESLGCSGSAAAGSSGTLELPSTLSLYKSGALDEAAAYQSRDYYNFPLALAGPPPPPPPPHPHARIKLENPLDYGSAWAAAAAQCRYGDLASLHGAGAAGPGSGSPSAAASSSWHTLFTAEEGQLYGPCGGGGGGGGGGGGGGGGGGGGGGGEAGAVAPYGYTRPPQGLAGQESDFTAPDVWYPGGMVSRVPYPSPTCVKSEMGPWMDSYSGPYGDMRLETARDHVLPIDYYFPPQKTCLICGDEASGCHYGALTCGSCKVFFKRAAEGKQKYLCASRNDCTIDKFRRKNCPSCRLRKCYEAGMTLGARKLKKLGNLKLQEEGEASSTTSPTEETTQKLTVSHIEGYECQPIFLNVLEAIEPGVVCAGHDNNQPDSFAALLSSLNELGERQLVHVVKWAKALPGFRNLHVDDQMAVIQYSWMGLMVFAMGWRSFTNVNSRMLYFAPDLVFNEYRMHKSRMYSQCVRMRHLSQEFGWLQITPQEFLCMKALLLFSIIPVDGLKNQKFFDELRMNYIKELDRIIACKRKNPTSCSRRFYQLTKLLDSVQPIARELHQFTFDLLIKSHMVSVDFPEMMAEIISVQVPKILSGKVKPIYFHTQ
Procedure, shortened: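 MDA-kb2 cells carrying MMTV-luciferase (AR/GR responsive), 3,000 cells/well, co-treated with 3.0 uM nilutamide final. Compounds at 15 concentrations, 16 hr at 37C without CO2. Luciferase luminescence read after 30 min with ONE-Glo.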

[3] = qHTS assay to identify small molecule antagonists of the estrogen receptor beta (ER-beta) signaling pathway - cell viability counter screen (AID 1259382);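 also: HEK293T cells carrying ER-beta-UAS-bla reporter stimulated with estradiol; series mostly up to about 92 µM; nearly all actives have a fitted effect of over 55% in size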
Procedure, shortened: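 ER-beta-UAS-bla HEK293T cells in 2% charcoal-stripped FBS medium, treated with compound plus 1 nM 17-beta-estradiol for 16 h at 37C. Viability read by CellTiter-Glo luminescence after 30 min at room temperature in the same wells.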

[4] = target: Estrogen receptor (Homo sapiens) (UniProt P03372); experiment: qHTS assay to identify small molecule agonists of the estrogen receptor alpha (ER-alpha) signaling pathway in the presence of an antagonist (AID 1259383; calls by dose curve; also: top concentration of the series differs between compounds; nearly all actives have a fitted effect of over 15% in size)
Sequence of Estrogen receptor (Homo sapiens) (P03372 whole entry, looked up): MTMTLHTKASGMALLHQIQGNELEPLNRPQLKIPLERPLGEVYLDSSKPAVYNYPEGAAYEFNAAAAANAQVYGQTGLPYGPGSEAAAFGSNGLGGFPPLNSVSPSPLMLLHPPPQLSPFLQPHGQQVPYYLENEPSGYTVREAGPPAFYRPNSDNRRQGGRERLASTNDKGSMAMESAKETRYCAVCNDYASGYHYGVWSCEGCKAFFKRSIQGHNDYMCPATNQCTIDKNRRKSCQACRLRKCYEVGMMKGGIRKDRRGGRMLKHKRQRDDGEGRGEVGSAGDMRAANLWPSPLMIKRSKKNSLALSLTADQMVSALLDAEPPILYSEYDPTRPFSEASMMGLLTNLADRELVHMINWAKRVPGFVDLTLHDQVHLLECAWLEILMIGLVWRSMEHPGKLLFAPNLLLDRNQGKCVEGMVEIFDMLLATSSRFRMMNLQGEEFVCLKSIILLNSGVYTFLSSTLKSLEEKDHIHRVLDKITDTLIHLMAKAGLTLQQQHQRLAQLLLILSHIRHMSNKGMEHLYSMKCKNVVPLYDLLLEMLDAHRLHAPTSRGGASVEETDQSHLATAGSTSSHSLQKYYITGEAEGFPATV
Procedure, shortened: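 VM7Luc4E2 cells express endogenous full-length ER-alpha with an ERE-luciferase reporter and were hormone-deprived for 5 days. Compounds at 15 concentrations were added with 10.0nM ICI-182,780 for 22hr at 37C. Luminescence was read with ONE-Glo.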

[5] = qHTS assay to identify small molecule agonists or antagonists of the thyroid stimulating hormone receptor (TSHR) signaling pathway - wild type cell line counter screen (AID 1259384; calls by dose curve)
Procedure, shortened: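 Wild-type Hek293 cells, 800/well, 18 h at 37C, then compound with Ro20-1724 for 30 min RT. cAMP by HTRF (cAMP-d2/anti-cAMP cryptate), 1 h RT, fluorescence read. 15 concentrations, triplicates.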

[6] = target: Thyrotropin receptor (Homo sapiens) (UniProt P16473); experiment: qHTS assay to identify small molecule antagonists of the thyroid stimulating hormone receptor (TSHR) signaling pathway (AID 1259385; calls by dose curve; also: nearly all actives have a fitted effect of over 20% in size; also: potency is read from the fitted curve at half-maximal effect)
Sequence of Thyrotropin receptor (Homo sapiens) (P16473 whole entry, looked up): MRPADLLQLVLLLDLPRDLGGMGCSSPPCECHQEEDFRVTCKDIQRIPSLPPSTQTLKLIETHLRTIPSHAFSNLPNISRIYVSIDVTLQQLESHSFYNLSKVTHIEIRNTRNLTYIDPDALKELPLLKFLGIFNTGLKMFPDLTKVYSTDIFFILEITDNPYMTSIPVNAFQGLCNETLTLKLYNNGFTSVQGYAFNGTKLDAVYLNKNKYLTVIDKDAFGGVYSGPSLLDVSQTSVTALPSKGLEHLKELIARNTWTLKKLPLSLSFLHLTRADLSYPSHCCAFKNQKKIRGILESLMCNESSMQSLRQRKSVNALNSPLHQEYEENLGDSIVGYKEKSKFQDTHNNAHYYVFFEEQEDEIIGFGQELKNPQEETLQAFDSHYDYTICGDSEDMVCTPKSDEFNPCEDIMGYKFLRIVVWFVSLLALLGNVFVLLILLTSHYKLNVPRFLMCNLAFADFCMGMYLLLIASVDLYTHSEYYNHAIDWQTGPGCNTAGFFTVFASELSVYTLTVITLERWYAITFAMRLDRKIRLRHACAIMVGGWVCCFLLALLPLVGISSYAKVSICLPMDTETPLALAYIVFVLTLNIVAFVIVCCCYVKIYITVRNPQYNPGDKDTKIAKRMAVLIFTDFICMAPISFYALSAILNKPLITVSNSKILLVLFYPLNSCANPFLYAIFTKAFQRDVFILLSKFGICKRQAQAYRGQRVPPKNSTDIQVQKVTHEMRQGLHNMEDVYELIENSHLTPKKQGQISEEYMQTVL
Procedure, shortened: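 TSHR-HEK293 cells (800/well) plated 18 h, then compounds with Ro20-1724 and TSH at 1.5 ng/mL final, 30 min at room temperature. cAMP quantified by HTRF (cAMP-d2/anti-cAMP-cryptate, 1 h); 15 concentrations in triplicate.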

[7] = target: Progesterone receptor (Homo sapiens) (UniProt P06401); experiment: qHTS assay to identify small molecule agonists of the progesterone receptor (PR) signaling pathway (AID 1346784; calls by dose curve; also: nearly all actives have a fitted effect of over 30% in size)
Sequence of Progesterone receptor (Homo sapiens) (P06401 whole entry, looked up): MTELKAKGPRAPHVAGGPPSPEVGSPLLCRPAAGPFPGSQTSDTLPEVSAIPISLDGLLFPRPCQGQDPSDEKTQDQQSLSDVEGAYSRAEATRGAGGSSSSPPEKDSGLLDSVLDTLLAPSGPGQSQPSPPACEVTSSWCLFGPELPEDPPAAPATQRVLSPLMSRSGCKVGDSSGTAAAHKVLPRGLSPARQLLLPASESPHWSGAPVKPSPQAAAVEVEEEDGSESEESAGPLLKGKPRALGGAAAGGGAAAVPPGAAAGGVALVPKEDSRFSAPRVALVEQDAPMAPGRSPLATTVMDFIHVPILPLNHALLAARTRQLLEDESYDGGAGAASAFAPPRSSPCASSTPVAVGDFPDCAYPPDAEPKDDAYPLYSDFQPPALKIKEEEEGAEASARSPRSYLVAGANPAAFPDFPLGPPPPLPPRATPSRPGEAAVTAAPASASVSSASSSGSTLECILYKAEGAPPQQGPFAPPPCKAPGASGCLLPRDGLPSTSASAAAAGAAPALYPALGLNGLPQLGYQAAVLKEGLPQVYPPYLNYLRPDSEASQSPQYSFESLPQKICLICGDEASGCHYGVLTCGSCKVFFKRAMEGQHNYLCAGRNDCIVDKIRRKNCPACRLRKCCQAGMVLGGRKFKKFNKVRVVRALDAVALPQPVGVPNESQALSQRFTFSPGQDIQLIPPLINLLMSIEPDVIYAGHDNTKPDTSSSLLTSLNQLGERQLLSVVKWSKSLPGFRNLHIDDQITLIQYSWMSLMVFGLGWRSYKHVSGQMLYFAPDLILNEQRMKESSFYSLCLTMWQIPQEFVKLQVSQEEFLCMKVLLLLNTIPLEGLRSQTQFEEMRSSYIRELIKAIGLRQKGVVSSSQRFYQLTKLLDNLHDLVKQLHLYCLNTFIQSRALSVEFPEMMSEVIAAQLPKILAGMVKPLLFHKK
Procedure, shortened: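 Seed PR-UAS-bla HEK 293T cells (2% charcoal-stripped FBS), incubate 6 hr at 37C; add compounds in DMSO, 16 hr at 37C; add LiveBLAzer B/G substrate, 2 hr RT; read fluorescence intensity.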

[8] = qHTS assay to identify small molecule antagonists of the progesterone receptor (PR) signaling pathway - cell viability counter screen (AID 1346798); also: series mostly up to about 92 µM; nearly all actives have a fitted effect of over 50% in size
Procedure, shortened: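 Measures cytotoxicity in parallel with the PR antagonist reporter read: HEK293T PR-UAS-bla cells get compound and R5020 for 16 hr, and remaining viable cells are quantified by CellTiter-Glo luminescence.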

[9] = qHTS assay to identify small molecule agonists of the progesterone receptor (PR) signaling pathway - cell viability counter screen (AID 1346799; calls by dose curve; also: nearly all actives have a fitted effect of over 45% in size)
Procedure, shortened: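 Using the same plates as the PR reporter screen, HEK293T PR-UAS-bla cells received compounds for 16 hr at 37C and were then lysed with CellTiter-Glo; luminescence was read 30 min later at room temperature.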

[10] = qHTS assay to identify small molecule antagonists of the TGF-beta/Smad signaling pathway - cell viability counter screen (AID 1346824); also: nearly all actives have a fitted effect of over 50% in size
Procedure, shortened: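 SBE-bla HEK 293T cells, incubated overnight, then compound plus 0.25 ng/mL TGF-beta1 (stock added) for 5 hr at 37 C. Viability was read in the same wells by CellTiter-Glo luminescence after 30 min at room temperature.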

[11] = qHTS assay to identify small molecule agonists of the TGF-beta/Smad signaling pathway (AID 1346859; active = well fitted activation curve with a large enough effect in the signal ratio in the repeat runs, not every such curve was filed as active; the % refers to the signal ratio; also: series mostly up to about 77 µM)
Procedure, shortened: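 Beta-lactamase reporter activity downstream of Smad binding elements was measured in stably transfected HEK 293T cells; compounds were incubated for 5 hr, substrate for 2 hr at room temperature.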

[12] = target: Thyrotropin-releasing hormone receptor (Homo sapiens) (UniProt P34981); experiment: qHTS assay to identify small molecule antagonists of the thyrotropin-releasing hormone receptor (TRHR) signaling pathway (AID 1346877; active = well fitted inhibition curve with a large enough effect in the repeat runs, not every such curve was filed as active; also: potency is read from the fitted curve at half-maximal effect)
Sequence of Thyrotropin-releasing hormone receptor (Homo sapiens) (P34981 whole entry, looked up): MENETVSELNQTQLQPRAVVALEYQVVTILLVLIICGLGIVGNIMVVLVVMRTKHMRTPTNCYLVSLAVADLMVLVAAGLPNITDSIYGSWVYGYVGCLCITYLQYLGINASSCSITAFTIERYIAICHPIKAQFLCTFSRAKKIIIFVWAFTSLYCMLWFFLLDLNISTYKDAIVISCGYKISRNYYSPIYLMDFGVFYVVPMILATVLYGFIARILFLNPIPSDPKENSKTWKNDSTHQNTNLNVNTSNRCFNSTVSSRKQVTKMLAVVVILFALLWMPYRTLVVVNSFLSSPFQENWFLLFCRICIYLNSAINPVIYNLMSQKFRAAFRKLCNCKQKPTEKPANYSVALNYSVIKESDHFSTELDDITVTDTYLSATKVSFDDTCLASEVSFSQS
Procedure, shortened: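 TRHR-expressing HEK293 cells loaded with calcium dye for 2 h at 37 C; compounds pre-incubated 5 min at room temperature before TRH challenge at 1 nM final. Intracellular calcium fluorescence read kinetically for 3 min; 15 concentrations in triplicate.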

[13] = target: Thyrotropin-releasing hormone receptor (Homo sapiens) (UniProt P34981); experiment: qHTS assay to identify small molecule agonists of the thyrotropin-releasing hormone receptor (TRHR) signaling pathway (AID 1346891; calls by dose curve; also: potency is read from the fitted curve at half-maximal effect; as to activation: series mostly up to about 58 µM)
Procedure, shortened: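 Overnight-plated (18 h, 37 °C, 5% CO2) TRHR-Hek293 cells; 2 h calcium dye at 37 °C; compound in DMSO; 3-min kinetic fluorescence read.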

[14] = Human pregnane X receptor (PXR) small molecule agonists, qHTS cell viability counter screen (AID 1346977); also: nearly all actives have a fitted effect of over 50% in size
Procedure, shortened: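 After a 5hr pre-incubation, PXR-Luc HepG2 cells received compounds plus positive control in DMSO and were kept 24hr at 37C. Cell viability was quantified by fluorescence from CellTiter-Fluor added for the final hour.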

[15] = Caspase-3/7 induction in HepG2 cells by small molecules, qHTS assay (AID 1346978); also: nearly all actives have a fitted effect of over 15% in size
Procedure, shortened: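 Wild-type HepG2 cells, 2,000/well, settled 5 hr at 37 C and 5% CO2, then compound-treated for 17 hr; caspase-3/7 activity read by luminescent Caspase-Glo 3/7 after 30 min at room temperature.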

[16] = Caspase-3/7 induction in CHO-K1 cells by small molecules, qHTS cell viability counter screen (AID 1346979); also: nearly all actives have a fitted effect of over 35% in size; also: potency is read from the fitted curve at half-maximal effect
Procedure, shortened: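 Multiplexed with Caspase-Glo 3/7 in CHO-K1 cells, this counter screen added CellTiter-Fluor after 16hr of compound exposure and recorded fluorescence 1hr later.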

[17] = Caspase-3/7 induction in CHO-K1 cells by small molecules, qHTS assay (AID 1346980); also: nearly all actives have a fitted effect of over 15% in size
Procedure, shortened: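 Wild-type CHO-K1 cells exposed to compounds for 17hr at 37 C, 5% CO2. Caspase-3/7 activity then measured by Caspase-Glo 3/7 luminescence after 30min at room temperature.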

[18] = qHTS assay to identify small molecule agonists of the estrogen receptor alpha (ER-alpha) signaling pathway in the presence of an antagonist - cell viability counter screen (AID 1259386);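 also: cells exposed to compounds for 22 h at 37 °C before the viability read; nearly all actives have a fitted effect of over 30% in size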; also: potency is read from the fitted curve at half-maximal effect
Procedure, shortened: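 Cell viability in VM7Luc4E2 cells (endogenous full-length ER-alpha) measured by CellTiter-Fluor fluorescence in the same wells as the luciferase screen. Cells pre-cultured 5 days in charcoal-stripped serum, then treated 22 h with compounds at 15 concentrations plus 10.0nM ICI-182,780.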

[19] = target: Progesterone receptor (Homo sapiens) (UniProt P06401); experiment: qHTS assay to identify small molecule antagonists of the progesterone receptor (PR) signaling pathway (AID 1346795; active = well fitted inhibition curve with a large enough effect in the signal ratio in the repeat runs, not every such curve was filed as active; the % refers to the signal ratio)
Procedure, shortened: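 Screening used a GripTite HEK293T line with PR-responsive UAS-beta-lactamase. Cells were challenged with compound in the presence of 1 nM R5020 final for 16 hr at 37C; B/G FRET substrate, 2 hr room temperature, fluorescence.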

[20] = qHTS assay to identify small molecule agonists of the TGF-beta/Smad signaling pathway - cell viability counter screen (AID 1346829); also: top concentration of the series differs between compounds; nearly all actives have a fitted effect of over 45% in size
Procedure, shortened: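 Same-well cytotoxicity: CellTiter-Glo added after the 2 hr room-temperature beta-lactamase substrate step, luminescence measured 30 min later; cells had 5 hr of compound at 37 C.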

Measured: Potency

O=C(c1ccccc1)c1ccc(Cl)cc1
active: [16] 61.1 µM
not listed: [18] | [19] | [20]
inactive: all other assays above

CCOC=C(C(=O)OCC)C(=O)OCC
not listed: [12] | [20]
inactive: all other assays above

O=C1OC2(c3ccccc31)c1ccc(O)c(Br)c1Oc1c2ccc(O)c1Br
active: [6] 48.6 µM | [18] 30.6 µM | [12] 1.2 µM | [13] 3.89 µM | [16] 27.3 µM
not listed: [4] | [5] | [7] | [9] | [11] | [19]
inactive: all other assays above

CCc1cccc(CC)c1
not listed: [5] | [6] | [16] | [18] | [19]
inactive: all other assays above

Clc1cccc(Cl)n1
not listed: [5] | [6] | [12] | [13] | [16] | [19] | [20]
inactive: all other assays above

C=CC(C)(C)O
not listed: [4] | [5] | [6] | [12] | [13] | [19]
inactive: all other assays above

C/C=C/C(=O)OCC(C)C
not listed: [4] | [16] | [19] | [20]
inactive: all other assays above
